Compounds with a hit are over-represented: about 3.8% of the library has one in this group of screens.
ERb coact inh – blocks coactivator binding to human estrogen receptor beta | 1.3% of 86,000 active | Q92731 | inhibition, % at 25.6 µM | TR-FRET ER-beta LBD / SRC1-Cy5 peptide binding; receptor agonist-loaded with 1 µM estradiol;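 active = compounds whose percent inhibition of the receptor-coactivator binding signal exceeds about 50% in the single-dose screen, limit read from the data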;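 note: 0% = receptor plus peptide wells without compound and 100% = peptide-only wells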
MT1-MMP txn act – MT1-MMP promoter transcription activation | HT1080 MT1-MMP promoter luciferase reporter, luminescence, overnight; active compounds read high | activation factor at 10 µM | 0.16% of 86,000 active | AID 750;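 active = activation factor of at least 2 for MT1-MMP transcription at 10 µM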
ERa SRC1 pot – ER-alpha (human) coactivator binding potentiation; P03372; TR-FRET ERalpha-LBD/SRC-Cy5 coactivator binding, 2 h; 100 = basal binding, no effect; coactivator binding (% of control), % at 25.6 µM; 1.3% of 86,000 active; AID 639; in the data active = activity above about 200%;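 note: binding measured in presence of low estradiol as agonist stimulus; 0% = peptide alone without receptor and 100% = receptor with peptide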
DAT uptake mod – changed human dopamine transporter uptake under cocaine IC80; LLC-PK1 hDAT cells, [14C]-dopamine uptake with cocaine IC80; actives deviate in either direction; B-score at 10 µM; 1.3% of 110,000 active; AID 449768;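 active = Z score or B-score, a plate-position-corrected score, falls beyond the plate's 99.7% confidence bounds, in either direction; inactive = both scores lie inside the 99.7% bounds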;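 note: scored against the spread of the other compound wells on the same plate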
Target sequence (Q01959 whole entry, looked up): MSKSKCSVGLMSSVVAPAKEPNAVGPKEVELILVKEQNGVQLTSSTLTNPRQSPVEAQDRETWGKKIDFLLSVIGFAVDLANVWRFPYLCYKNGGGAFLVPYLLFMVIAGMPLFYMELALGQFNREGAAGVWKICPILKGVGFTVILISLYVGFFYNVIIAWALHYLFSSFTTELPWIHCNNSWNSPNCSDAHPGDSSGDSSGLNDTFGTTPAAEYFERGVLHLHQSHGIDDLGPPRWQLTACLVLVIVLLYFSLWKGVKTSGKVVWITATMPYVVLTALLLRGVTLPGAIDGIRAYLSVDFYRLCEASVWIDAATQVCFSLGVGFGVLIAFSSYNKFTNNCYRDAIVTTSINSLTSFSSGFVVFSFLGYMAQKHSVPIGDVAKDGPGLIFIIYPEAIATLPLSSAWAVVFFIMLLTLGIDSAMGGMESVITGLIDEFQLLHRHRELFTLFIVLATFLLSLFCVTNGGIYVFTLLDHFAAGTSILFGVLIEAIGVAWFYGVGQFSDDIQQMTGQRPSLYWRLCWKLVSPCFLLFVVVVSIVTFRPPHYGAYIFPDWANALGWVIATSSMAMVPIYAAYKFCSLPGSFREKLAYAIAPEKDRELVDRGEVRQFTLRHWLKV
ERa coact inh – ER-alpha (human) coactivator binding inhibition | inhibition, % at 25.6 µM | TR-FRET ER-alpha LBD / SRC-1 peptide, estradiol-bound | 1.7% of 86,000 active | AID 629 | P03372; in the data active = inhibition above about 50%;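 note: 0% = receptor plus peptide control and 100% = peptide only without receptor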
Starred values were filed as active, the others as inactive; . = not tested or not shown; [ ] = remark or other dose.

SMILES	ERb coact inh	MT1-MMP txn act	ERa SRC1 pot	DAT uptake mod	ERa coact inh
CCCCNC(=O)C(c1ccc(OCC(=O)OC)c(C(=O)OC)c1)N(CCc1ccccn1)C(=O)CCCCCN1C(=O)NC(c2ccc(-c3ccccc3)cc2)C(C(=O)OCc2ccccc2)=C1C (stereo not drawn)	.	1	.	.	.
CC12C(=O)N(Cc3ccco3)C(=O)C1C1c3ccccc3C2c2ccccc21 (stereo not drawn)	55*[fluorescence artefact?]	1.1	163	-1.7	47
COC(=O)C(Cc1ccc(OC(=O)c2ccccc2C)cc1)N1Cc2ccccc2C1=O (stereo not drawn)	.	.	.	3.3*	.
Cc1cccc(CSc2nc3c(cc2C#N)CCC3)c1	68*[fluorescence artefact?]	1	179	-0.26	21
O=C(NC1CCCC1)c1c[nH]c2ccc(F)cc2c1=O	4	1	99	4.5*	8
COC(=O)c1ccc(C(NC(=O)OCc2ccccc2)/C(C)=C/[C@@H](C)C(=O)N(C)Cc2cccnc2)cc1 (stereo partly drawn)	.	1.1	.	.	.
NCCCC[C@H]1CNC(=O)C(=O)N1CCC12CC3CC(CC(C3)C1)C2	.	.	.	0.18	.
COCC(C)n1c(C)cc(C(=O)COC(=O)c2c(NC(C)=O)sc(C)c2C)c1C (stereo not drawn)	31	1.1	542*[fluorescence artefact?]	-1.1	23
CC1=C(C(=O)OCc2ccccc2)C(c2ccc(Cl)cc2)NC(=O)N1CCCC(=O)O (stereo not drawn)	.	1.1	.	.	.
COCCCn1c(SCc2ccccc2)nc2cc(OC)c(OC)cc2c1=N	.	.	.	8.2*	.
O=C(Nc1ccc(Cl)cc1)N1CCN(c2ccc3nnc(-c4ccc(F)cc4)n3n2)CC1	.	1.2	.	2.8*	.
NCC#CC(CCc1ccccc1)OCc1ccccc1 (stereo not drawn)	.	1.1	.	.	.
C#Cc1ccc([C@H]2C=C(C(=O)O)O[C@@H](OCCCCO)C2)cc1	.	.	.	-0.029	.
CCOC(=O)c1ccc(NC(=O)CSc2nnc(-c3cccs3)n2C)cc1	-1	1	149	0.86	6
O=C/C(=C\Nc1ccccn1)c1nc2cc(Cl)ccc2o1	28	.	102	-1.1	66*[fluorescence artefact?]
CCC(C)C(NC(=O)C1CCC(C)CC1)C(=O)NC1CCN(Cc2ccccc2)CC1 (stereo not drawn)	.	.	.	-0.59	.
CC(C)CSc1nc2c(c(=O)[nH]c(=O)n2C)n1CCc1ccccc1	4	1.3	111	-0.38	-6
COc1cccc2sc(Nc3nnc(-c4ccc(F)cc4)o3)nc12	25	.	74	-2.4	65*
NC(=O)c1ncn([C@@H]2O[C@H](CO)[C@@H](O)[C@H]2O)c1O	.	.	.	-0.28	.
Cc1[nH]c(=O)[nH]c(=O)c1NC(=O)c1cccs1	-6	1	102	-0.31	87*[fluorescence artefact?]
CN(c1ccc(OCC(=O)N2CCCCC2)cc1)S(=O)(=O)c1cccs1	14	1.1	96	3*	22
CC(=O)N(Cc1ccc(F)cc1)C1=C(NCc2ccccc2)C(=O)c2ccccc2C1=O	-2	0.1	84	-4.3*	-4
COc1ccccc1CN1C(=O)c2ccncc2C1=O	71*[fluorescence artefact?]	1.1	98	0.34	-19
CCOC(=O)c1c(C)n(C)c2ccc(OCC(O)CN3CCN(C)CC3)cc12 (stereo not drawn)	1	1.1	116	-0.074	-4
Cc1cc(C)c(S(=O)(=O)NCc2ccc3c(c2)cc(C)n3C)c(C)c1	12	.	257*[fluorescence artefact?]	-0.16	10
SMILES	ERb coact inh	MT1-MMP txn act	ERa SRC1 pot	DAT uptake mod	ERa coact inh
O=C(Nc1ccccc1C(=O)N1CCOCC1)c1noc2c1CCCC2	-5	1.1	109	3*	0
COc1ccccc1CNC(=O)C1CC2Cn3c(nc4cc(Cl)c(Cl)cc43)C2N1C (stereo not drawn)	.	.	.	1.9	.
NC(=O)c1sc2nc3c(c(-c4ccco4)c2c1N)CCC3	54*[fluorescence artefact?]	1	48	-0.25	20
CCCCCC(=O)Nc1cccc(C2=NOC3(C2)C[C@H](C(N)=O)N(C(=O)c2ccccc2C(=O)c2ccccc2)C3)c1 (stereo partly drawn)	.	.	.	3.7*	.
CC1(OC(=O)C2CCCC2)C(=O)C=C2C=C(c3ccsc3)N(CCc3ccccn3)C=C2C1=O (stereo not drawn)	.	.	.	0.18	.
CCCCCN=Cc1c(C)[nH]n(-c2nc3ccccc3s2)c1=O	2	.	116	2.5*	-4
O=C(Nc1sc2c(c1C(=O)O)CCC2)c1cccs1	41	1.6	74	.	12
COCCn1c(N)c(NCc2ccccc2)c(=O)n(CC(=O)Nc2cc(C)ccc2C)c1=O	-8	1	104	2*	-4
O=c1oc2c3c4c(cc2cc1-c1nc2ccccc2[nH]1)CCCN4CCC3	58*[fluorescence artefact?]	1.4	10	.	94*[fluorescence artefact?]
O=C(CSc1nnnn1-c1ccccc1)Nc1nsc(-c2ccc(Cl)cc2)n1	39	1.3	141	-0.018	73*
COC(=O)CSc1nc2cc(C)cc(C)c2cc1C#N	10	1.3	210*	0.77	1
COc1cc(OC)cc(C(=O)NNC(=O)NC2CCCCC2)c1	.	.	.	-0.03	.
COc1ccc(CCN2C(=O)C(O)=C(C(=O)c3ccco3)C2c2cccs2)cc1OC (stereo not drawn)	-6	1.1	106	-3.3*	-16
CCOC(=O)Cc1csc(NC(=O)CCCN2C(=O)c3ccccc3C2=O)n1	-13	1.1	109	0.18	3
CC1=CS(=O)(=O)CC1Sc1ncn[nH]1 (stereo not drawn)	-3	1	113	-1.2	-8
CCN(CC)c1ccc(-c2nn3c(-c4ccccc4OC)nnc3s2)cc1	15	0.6	366*	0.79	3
COc1cccc2cc(-c3cn4ccc(C)cc4n3)c(=O)oc12	53*[fluorescence artefact?]	1.1	61	-0.00055	74*
CCOC(=O)c1oc2ccccc2c1NC(=O)c1ccc2c(c1)OCO2	-5	1	118	-0.14	0
Cc1ccc(N2CSC3=C(C#N)C(c4cccs4)CC(=O)N3C2)cc1 (stereo not drawn)	1	.	93	-0.11	-10
COC(=O)C1=C(C(=O)OC)[C@@H]2N(C)c3ccc(OC)cc3[C@@]23C[C@@H](C(=O)OC)N(C(=O)c2cc(C)oc2C)C3=N1	.	.	.	0.052	.
O=C(Nc1ccc(Cl)cc1)C1=Cc2ccccc2OC1	1	1.5	98	-0.82	-2
CCOC(=O)N1CCC(=NNS(=O)(=O)c2cccc([N+](=O)[O-])c2)CC1	.	.	.	-1	.
NC(=O)c1c(NC(=O)c2cccs2)sc2c1CCCCCC2	33	1.5	144	0.17	60*
CCN(CC)C(C)C(=O)NCC1(c2ccccc2)CCOCC1 (stereo not drawn)	-5	1.2	112	-0.44	-15
Cn1c(N2CCCCC2)cc(=O)n(C)c1=O	96*[fluorescence artefact?]	1.1	104	-0.42	-13
CC(C)OCCCNS(=O)(=O)c1ccc2ccccc2c1	-1	1.1	114	1.5	4
COC(=O)CNC(=O)C1(C)C=CC2(CCCCC2)N1C(C)=O (stereo not drawn)	.	1.2	.	.	.
CCOC(=O)Cc1cc(=O)n2[nH]c(-c3ccc(C)cc3)cc2n1	56*	1.2	82	0.6	73*

Screening data from PubChem BioAssay.
